The results in this text go back to PubChem BioAssay AID504339 (National Center for Advancing Translational Sciences (NCATS), 2011).

In all, about 390,000 compounds went through this assay and about 17,000 (4.4%) were called active. Another 8% or so got no clear call; they are omitted. Calls come from the whole dose curve; as a rule, active = well fitted inhibition curve with a large enough effect; inconclusive = small, poorly fitted or top-dose-only effect; inactive = no such curve, though single readings can be large or run the other way. For the sample, actives were picked, then their nearest neighbours and some compounds at random.
% is set by controls: 0 for no effect and ±100 for the full control effect; potency is the fitted concentration of half-maximal effect.

The target in the test is Lysine-specific demethylase 4A (Homo sapiens) (UniProt O75164). In words: qHTS Assay for Inhibitors of JMJD2A-Tudor Domain. Note: nearly all actives have a fitted effect of over 50% in size. The conditions noted are these: AlphaScreen JMJD2A-Tudor / H3K4me3 peptide binding; series mostly up to 114 µM; activity change, negative = inhibition: at the top concentration. On the technique in general: Quantitative high-throughput screening tests each substance at several concentrations.
Chain of Lysine-specific demethylase 4A (Homo sapiens) (O75164 whole entry, looked up, the tested form may be a part): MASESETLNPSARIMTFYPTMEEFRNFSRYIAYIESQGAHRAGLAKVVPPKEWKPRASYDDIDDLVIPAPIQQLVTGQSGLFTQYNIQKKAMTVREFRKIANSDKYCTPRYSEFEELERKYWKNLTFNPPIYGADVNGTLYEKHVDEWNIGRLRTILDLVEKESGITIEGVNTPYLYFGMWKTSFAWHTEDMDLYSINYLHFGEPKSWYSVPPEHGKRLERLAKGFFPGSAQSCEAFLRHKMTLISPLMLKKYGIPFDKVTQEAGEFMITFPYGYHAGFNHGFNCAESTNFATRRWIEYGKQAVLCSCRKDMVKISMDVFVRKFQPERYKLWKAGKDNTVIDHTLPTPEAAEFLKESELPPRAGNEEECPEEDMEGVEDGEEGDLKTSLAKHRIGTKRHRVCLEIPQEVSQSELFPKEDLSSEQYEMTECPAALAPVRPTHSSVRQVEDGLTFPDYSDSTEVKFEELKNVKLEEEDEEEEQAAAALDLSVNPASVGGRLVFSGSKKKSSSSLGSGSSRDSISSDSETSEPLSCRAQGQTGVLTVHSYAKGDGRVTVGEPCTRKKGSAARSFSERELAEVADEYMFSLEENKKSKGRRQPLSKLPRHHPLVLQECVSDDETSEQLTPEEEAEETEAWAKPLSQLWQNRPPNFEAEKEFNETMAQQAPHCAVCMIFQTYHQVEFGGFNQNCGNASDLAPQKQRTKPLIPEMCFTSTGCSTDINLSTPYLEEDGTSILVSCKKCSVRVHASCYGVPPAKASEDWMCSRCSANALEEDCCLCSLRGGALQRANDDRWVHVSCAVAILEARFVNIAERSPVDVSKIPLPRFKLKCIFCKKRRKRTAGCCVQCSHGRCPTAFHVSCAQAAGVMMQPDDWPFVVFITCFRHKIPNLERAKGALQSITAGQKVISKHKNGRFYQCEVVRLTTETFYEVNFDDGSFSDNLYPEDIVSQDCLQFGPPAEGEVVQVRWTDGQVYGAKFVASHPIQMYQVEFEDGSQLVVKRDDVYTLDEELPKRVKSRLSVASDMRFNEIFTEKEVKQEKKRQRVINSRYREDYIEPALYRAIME
Turning to `CC(=O)N1CCN(CC(c2ccccc2)c2ccccc2)CC1`, the “activity change, negative = inhibition” value was -9.23% (inactive).
With `COc1ccc(CCNc2ncnc3c2cnn3-c2ccc(C)cc2)cc1`, the “activity change, negative = inhibition” value was -3.98% (inactive).
As for `COc1ccc(/C=C2/C(=O)N(c3ccccc3)N=C2C)c(OC)c1`, the Potency was 15.8 µM (active).
On to `Cc1cccnc1NC(=O)CSc1nnc(COc2ccc(C(C)C)cc2)n1C`, for which the “activity change, negative = inhibition” value was -4.17% (inactive).
Take `CC1CCCN(c2cc3c(cc2F)c(=O)c(S(=O)(=O)c2cccc(Cl)c2)cn3Cc2ccccc2)C1` (configuration not stated): the “activity change, negative = inhibition” value is -8.25% (inactive).
On to `COC(=O)c1cc(NC(=O)CN2CCN(C(C)=O)CC2)cc(C(=O)OC)c1`, for which the “activity change, negative = inhibition” value is -0.37% [at 57.1 µM] (inactive).
For `CC(Sc1nnc(COc2ccccc2)n1-c1ccccc1)C(=O)O` (configuration not stated), the “activity change, negative = inhibition” value is -15.1% (inactive).
As to `Cc1nc(SCC(=O)N2CCN(c3ccccc3)CC2)[nH]c(=O)c1C`, the “activity change, negative = inhibition” value is -9.03% (inactive).
With `O=C(CN1CCOCC1)Nc1cccc([N+](=O)[O-])c1`, the “activity change, negative = inhibition” value is -4.93% (inactive).
With `CC(C)C12CN3CC(C(C)C)(CN(C1)C3c1ccc(OCc3ccccc3)cc1)C2=O` (configuration not stated), the “activity change, negative = inhibition” value was -19.2% (inactive).
As to `CCc1ccc(S(=O)(=O)Nc2cc3c(C(=O)OCc4ccccc4)c(C)oc3c3ccccc23)cc1`, the “activity change, negative = inhibition” value is -19% (inactive).
Take `COc1ccc(-c2cc(C(=O)N3CCN(Cc4ccc5c(c4)OCO5)CC3)on2)cc1OC`: the Potency is 20 µM (active).
For `O=C(CN1C(=O)C2C3C=CC(C3)C2C1=O)NCCc1ccccc1Cl` (configuration not stated), the “activity change, negative = inhibition” value is -6.94% (inactive).
Turning to `COc1ccc(NC(=O)C2C3C=CC(C3)C2C(=O)NCc2ccccn2)c(OC)c1` (configuration not stated), the Potency was 50.1 µM (active).
Consider `Cc1ccc2cccc(O)c2[n+]1[O-]`, for which the Potency was 10 µM (active).
`CCOc1ccccc1C(=O)NCC(c1ccc(N(C)C)cc1)N1CCCC1` (configuration not stated): the “activity change, negative = inhibition” value was -27.5% (inactive).
`OCc1cnc(SCc2ccc(F)cc2)n1Cc1ccc(F)cc1`: the “activity change, negative = inhibition” value was -28.4% (inactive).
For `Cc1cccc(CCNC(=O)c2ccc3c(c2)nc2n3CCC(C)C2)c1` (configuration not stated), the “activity change, negative = inhibition” value was 0.325% (inactive).
Consider `CCCCOc1ccc(N(CC(=O)NCC2CCCO2)C(=O)CCC(=O)Nc2cc(C)ccn2)cc1` (configuration not stated), for which the Potency was 70.8 µM (active).
As for `COc1ccc(S(=O)(=O)NCC(=O)NC2CC2)cc1OC`, the “activity change, negative = inhibition” value is -9.62% (inactive).
For `CCOC(=O)COc1cc(OCC(=O)OCC)c2c(=O)cc(-c3ccccc3)oc2c1`, the “activity change, negative = inhibition” value is 1.3% (inactive).
Regarding `CCc1ccccc1NC(=O)c1ccc2nc(CCc3ccccc3)oc2c1`, the “activity change, negative = inhibition” value is -6.71% (inactive).
On the same count and under the same terms, the result for `O=C(COc1ccccc1)NCc1ccc2c(c1)CCN2C(=O)c1ccc(F)cc1` reads -14% (inactive); that for `CCNC(=O)c1cc2n(n1)CCCN(Cc1ccc(C)cc1)C2=O`, 6.29% (inactive); that for `Cc1cc(C)n(CC(O)CN(c2ccccc2)S(=O)(=O)c2ccc3ccccc3c2)n1` (configuration not stated), -14.1% (inactive).
For `COc1ccc(OCc2n[nH]c(=S)n2N)cc1`, the Potency was 3.98 µM (active).
For `CCOc1ccc(C2/C(=C(/O)c3ccc4c(c3)CC(C)O4)C(=O)C(=O)N2CCCn2ccnc2)cc1` (configuration not stated), the “activity change, negative = inhibition” value is -35.2% (inactive).
On to `COc1cccc(Nc2nc3ccccc3c3nncn23)c1`, for which the “activity change, negative = inhibition” value was 8.56% (inactive).
Same read-out and setting: the result for `CCCCN(C(=O)C1CCC1)c1c(N)n(Cc2ccccc2)c(=O)[nH]c1=O` reads -4.03% (inactive).
In the case of `COc1ccc(N2CCN(c3ccc([N+](=O)[O-])cc3Cl)CC2)cc1`, the “activity change, negative = inhibition” value is -10.3% (inactive).
Turning to `Cc1ccccc1Nc1nc(N)nc(CSc2nnc3ccccn23)n1`, the “activity change, negative = inhibition” value was -1.03% (inactive).
Consider `COc1ccc(CNC(=O)Cn2nnc(-c3ccccc3F)n2)cc1`, for which the “activity change, negative = inhibition” value was -11.6% (inactive).
As for `COc1ccc(CN2CCc3nc(Nc4ccccc4)ncc3C2)c(OC)c1OC`, the “activity change, negative = inhibition” value was -21.5% (inactive).
The same measure, in the same setting: the result for `CCc1ccc2oc(-c3ccc(C)c(NC(=O)/C=C/c4ccco4)c3)nc2c1` reads -16.7% (inactive).
For `CCCCOc1ccc(CNC(=O)c2ccc3c(c2)N(C)C(=O)C2CCCCN32)cc1` (configuration not stated), the “activity change, negative = inhibition” value is -30% (inactive).
For `Cc1cc(Br)ccc1NC(=O)Cn1cnc2sc(C)c(S(=O)(=O)N3CCN(C)CC3)c2c1=O`, the “activity change, negative = inhibition” value is -7.85% (inactive).
`COc1ccc(CCNC(=O)COC(=O)c2ccc[nH]c2=O)cc1`: the Potency was 31.6 µM (active).
`CCCC(=O)N1c2ccc(-c3csc(N)n3)cc2CC1C` (configuration not stated): the “activity change, negative = inhibition” value was -22.4% (inactive).
On the same count and under the same terms, then `Cn1nnnc1SCCNCc1ccc(Cl)c(Cl)c1`, with -11.6% (inactive); and `Cc1ccc(-c2nn3c(=O)cc(CN4CCN(C(=O)Nc5cccc(C(F)(F)F)c5)CC4)nc3s2)cc1`, with -8.77% (inactive); and `COc1ccc(CNc2nc(-c3ccccc3)nn2C(=O)c2ccccc2OC)cc1`, with 10.7% (inactive).
As to `CCN(CCCNC(=O)Cn1ncc2c3ccccc3n(C)c2c1=O)Cc1ccccc1`, the “activity change, negative = inhibition” value is -12.1% (inactive).
`Cc1cc(C)c(S(=O)(=O)N2CCOCC2)cc1C`: the Potency is 11.2 µM (active).
Consider `Cc1ccccc1NC(=O)Cn1c(=O)n(CCCCC(=O)NCc2ccccc2Cl)c(=O)c2ccccc21`, for which the “activity change, negative = inhibition” value is -7.85% (inactive).
Turning to `COc1cc(OC)cc(-c2c(-c3cccs3)c3cc(-c4ccc(OC)nc4)ccc3n2C)c1`, the “activity change, negative = inhibition” value was -13.6% (inactive).
Consider `CCN(C(=O)CN1CCN(Cc2ccccc2)CC1)c1c(N)n(Cc2ccccc2)c(=O)[nH]c1=O`, for which the Potency was 12.6 µM (active).
For the compound `Cc1cc(C)c2oc(C(=O)Nc3ccc(S(=O)(=O)N4CCCCCC4)cc3)cc(=O)c2c1`, the “activity change, negative = inhibition” value is -16.3% (inactive).
